Laboratory results taken from ChEMBL document CHEMBL4513146, “CO-ADD screening of Karazin Kharkiv National University (Ukraine) compounds”.
Measured potencies and affinities stand elsewhere.

Assays:
Staphylococcus aureus = settings: Concentration 32 ug.mL-1;; ASSAY_TEST Inhibition of Bacterial Growth; detection method Absorption (OD600); MEDIA CAMHB; plate type 384well; NBS; CORNING #3640; time 18 hr
Escherichia coli = settings: Concentration 32 ug.mL-1;; ASSAY_TEST Inhibition of Bacterial Growth; detection method Absorption (OD600); MEDIA CAMHB; plate type 384well; NBS; CORNING #3640; time 18 hr

SMILES	Inhibition (Staphylococcus aureus) [%]	Inhibition (Escherichia coli) [%]
COc1ccc(CCn2c(=O)c3sccc3n3c(=O)n(CC(=O)c4ccccc4)nc23)cc1OC	14.35	3.29
CCc1nnc2ccc(S(=O)(=O)N(Cc3ccc(OC)cc3)c3ccc(F)cc3)cn12	4.6	-5.2
Cc1cc(C)cc(Nc2nc(C)cc3nn(CC(=O)NC4CCCC4)c(=O)n23)c1	11.66	0.01
Cc1ccc(Oc2nc3ccccc3n3c(=O)n(CC(=O)Nc4ccc5c(c4)OCO5)nc23)cc1	1.4	-7.69
CCC(Sc1nnc2c(=O)n(-c3ccc(C)c(C)c3)ccn12)C(=O)Nc1cc(OC)ccc1OC (stereo not given)	-17.77	-11.35
COc1ccc(-c2cc3c4nnc(SCC(=O)Nc5ccccc5C(F)(F)F)n4ccn3n2)cc1	-10.53	1.87
Cc1ccc(CNC(=O)Cn2nc3c(Sc4ccc(C)cc4C)nccn3c2=O)cc1	-3.31	-11.72
Cc1ccc(-c2ccc3nn(Cc4cc(F)cc(F)c4)c(=O)n3n2)cc1C	13.44	1.52
COc1cccc(-n2ccn3c(SCC(=O)Nc4ccc(OC)c(OC)c4)nnc3c2=O)c1	14.09	-2.6
COc1ccc(NC(=O)Cn2nc3c(Sc4ccccc4)nccn3c2=O)c(OC)c1	-11.13	-9.08
Cc1cccc(CN(c2ccc(Cl)cc2)S(=O)(=O)c2cccn3c(C)nnc23)c1	13.75	2.16
CC(C)(C)Sc1ccc2nn(CC(=O)Nc3ccc(Cl)cc3)c(=O)n2n1	3.13	0.89
Cc1ccc(CNC(=O)Cn2nc3c(Oc4ccccc4C)nccn3c2=O)cc1	5.58	-1.39
COc1ccccc1-n1ccn2c(SCc3cc(C)ccc3C)nnc2c1=O	12.05	-5.03
Cc1ccc(NC(=O)Cn2nc3c(Oc4cccc(C)c4C)nccn3c2=O)c(Br)c1	0.42	-4.42
O=c1n(Cc2cccc(C(F)(F)F)c2)nc2c(S(=O)(=O)N3CCCCC3)cccn12	4.93	-3.78
Cc1c(Cl)cccc1-n1ccn2c(=O)n(Cc3c(F)cccc3Cl)nc2c1=O	-0.05	-8.85
Cc1ccc(Oc2nccn3c(=O)n(CC(=O)Nc4ccc(F)cc4F)nc23)cc1	19.59	-0.38
Cc1ccc(-c2ccc3nnc(CCC(=O)NCc4ccc(C(C)C)cc4)n3n2)cc1C	2.18	-3.19
CC(=O)c1cccc(NC(=O)CSc2nc3ccccc3n3c(C)nnc23)c1	-0.38	-4.41
CC1CC(C)CN(c2nccn3c(=O)n(CC(=O)NCc4ccccc4Cl)nc23)C1 (stereo not given)	3.32	2.48
CSc1ccc(-c2noc(Cn3nc4ccc(-c5ccccc5)nn4c3=O)n2)cc1	3.45	0.55
COc1cc(NC(=O)C(C)Sc2nnc3c(=O)n(-c4ccccc4OC)ccn23)cc(OC)c1 (stereo not given)	15.1	-4.09
CCCCN(CC)C(=O)CSc1nnc2c(=O)n(Cc3ccccc3F)ccn12	1.71	-7.34

SMILES	Inhibition (Staphylococcus aureus) [%]	Inhibition (Escherichia coli) [%]
CC(C)(C)Sc1ccc2nn(CC(=O)NCc3ccc(Cl)cc3)c(=O)n2n1	1.41	-5.27
C=Cc1ccc(CN(c2ccc3c(c2)OCO3)S(=O)(=O)c2ccc3nncn3c2)cc1	3.79	-6.77
CC(=O)c1ccc(N2CCN(C(=O)CCc3nnc4c5cc(-c6ccccc6)nn5ccn34)CC2)cc1	11.68	2.66
CCc1nnc2c(SCC(=O)Nc3cccc(OC)c3)nc3ccccc3n12	0.35	-7.16
Cc1ccccc1Oc1nc2ccccc2n2c(=O)n(CC(=O)NCc3ccc4c(c3)OCO4)nc12	13.3	0.04
Cc1ccc(NC(=O)Cn2nc3c(SCc4ccccc4)nccn3c2=O)cc1C	6.06	-10.79
COc1ccc(N(Cc2cccc(F)c2)S(=O)(=O)c2ccc3nnc(C)n3c2)cc1	-0.61	-14.24
Cc1nnc2c(=O)n(CC(=O)Nc3ccccc3Cl)c3ccccc3n12	10.77	-2.02
Cc1cc2nn(CC(=O)N3CCCC3)c(=O)n2c(Nc2ccc(C)c(F)c2)n1	5.2	-7.93
O=C(Cn1nc2ccc(SCc3ccc(Cl)cc3)nn2c1=O)Nc1ccccc1C(F)(F)F	4.98	-5.74
Cc1ccc(Sc2nccn3c(=O)n(CC(=O)Nc4ccc(C)cc4Br)nc23)c(C)c1	8.09	-4.19
CCOc1ccc(-n2ccn3c(SCC(=O)Nc4ccc(CC)cc4)nnc3c2=O)cc1	18.59	-0.7
Cc1cccc(C)c1NC(=O)CSc1nc2ccccc2n2c(C)nnc12	11.69	-4.17
CCc1ccc(N(Cc2ccccc2)S(=O)(=O)c2cccn3c(CC)nnc23)cc1	13.69	-0.95
CN(C)C(=O)CSc1nnc2c(=O)n(-c3ccc(F)cc3)ccn12	8.32	0.14
CCOc1ccc(-n2ccn3c(SCC(=O)Nc4ccc(Cl)cc4)nnc3c2=O)cc1	4.06	-5.21
Cc1cc(C)c(NC(=O)CSc2nnc3ccc(C(=O)Nc4cccc(F)c4)cn23)c(C)c1	12.67	2.09
Cc1c(Cl)cccc1-n1ccn2c(=O)n(Cc3ccc(F)cc3)nc2c1=O	2.79	-11.88
Cc1ccc(S(=O)(=O)Nc2ccc3nnc(-c4ccccc4)n3n2)cc1C	8.79	-2.69
COc1ccc(-c2cc3c4nn(CC(=O)Nc5cc(C)ccc5C)c(=O)n4ccn3n2)cc1	3.16	2.02
O=S(=O)(c1ccc2nncn2c1)N(Cc1ccccc1F)c1ccc2c(c1)OCCO2	5.05	-6.13
COc1ccc(-c2cc3c4nn(CC(=O)Nc5cc(C)cc(C)c5)c(=O)n4ccn3n2)cc1	1.97	7.1
O=C(CSc1nnc2c(=O)n(-c3ccccc3)ccn12)Nc1cc(F)ccc1F	5.32	-13.66
COc1ccc(CCn2c(=O)c3sccc3n3c(=O)n(Cc4c(F)cccc4Cl)nc23)cc1OC	-2.47	-5.54

SMILES	Inhibition (Staphylococcus aureus) [%]	Inhibition (Escherichia coli) [%]
CCOc1ccccc1NC(=O)Cn1nc2c(N3CCN(c4ccccc4C)CC3)nccn2c1=O	-2.13	-13.69
Cc1cc(C)c(NC(=O)Cn2nc3n(C)c(=O)c4c(c(-c5ccccc5)cn4C)n3c2=O)c(C)c1	6.14	1.74
COc1cccc(C(=O)CSc2nnc3c(=O)n(-c4ccc(F)cc4)ccn23)c1	4.06	2.2
O=S(=O)(c1cccn2cnnc12)N(Cc1cccc(F)c1)c1cccc(Cl)c1	6.21	-7.43
COc1ccc(CN(c2ccc(F)cc2)S(=O)(=O)c2cccn3c(C)nnc23)cc1	15.23	-3.22
COc1ccc(NC(=O)Cn2nc3c(SC4CCCCC4)nccn3c2=O)cc1Cl	-11.83	-6.21
O=C(Cn1nc2ccc(-c3ccccc3)nn2c1=O)Nc1ccc(Cl)c(C(F)(F)F)c1	6.21	-6.69
O=c1c2nnc(-c3cccc([N+](=O)[O-])c3)n2ccn1-c1ccc(F)cc1	13.28	-1.02
CCOc1ccc(-n2ccn3c(SCC(=O)c4ccc(F)cc4)nnc3c2=O)cc1	21.72	2.02
CC(C)c1ccc(N(Cc2cccc(Cl)c2)S(=O)(=O)c2cccn3cnnc23)cc1	-3.13	-8.14
Cc1oc(-c2ccccc2)nc1CSc1nc2ccccc2n2c(C)nnc12	4.04	4.8
Cc1ccc(NC(=O)Cn2nc3ccc(SC4CCCCC4)nn3c2=O)cc1C	-6.2	-13.15
O=C(CSc1nnc2c3cc(-c4ccc(F)cc4)nn3ccn12)NCc1ccc(Cl)cc1	-3.32	-11.03
N#CCn1nc2n(Cc3ccc(F)cc3)c(=O)c3ccccc3n2c1=O	1.37	-10.2
O=C(Cn1nc2c(N3CCOCC3)nccn2c1=O)NCc1ccc(C(F)(F)F)cc1	3.92	-9.55
CCCCN(C)c1ccc2nnc(CCc3nc(-c4cc(OC)cc(OC)c4)no3)n2n1	-6.16	-4.97
Cc1ccc(C)c(NC(=O)Cn2nc3n(C)c(=O)c4c(c(-c5ccccc5)cn4C)n3c2=O)c1	-4.46	-19.92
O=C(CSc1nnc2c(=O)n(-c3ccccc3)ccn12)Nc1ccc(Br)cc1F	2.85	-9.92
CCC(Sc1nnc2c(=O)n(-c3ccc(F)cc3)ccn12)C(=O)Nc1cc(OC)cc(OC)c1 (stereo not given)	15.63	-3.99
Cc1cc2nn(CC(=O)Nc3ccc(C)c(F)c3)c(=O)n2c(Nc2ccc(C)c(F)c2)n1	6.9	-1.96
Cc1[nH]c2ccccc2c1C(=O)CSc1nnc2c(=O)n(-c3ccc(Br)cc3)ccn12	-0.76	-11.28
Cc1nnc2ccc(S(=O)(=O)N(Cc3cccc(F)c3)c3cccc(Cl)c3)cn12	1.14	-14.72
